# According to PubChem BioAssay (Tox21):
# Results filed as inconclusive are left out. A number with no mark means an inactive call. Active and inactive are the calls of the source. Calls follow the shape of the full dose curve.
# Test: qHTS assay for small molecule agonists of the p53 signaling pathway - cell viability (AID 651633); also: nearly all actives have a fitted effect of over 30% in size;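 as to activity change, negative = cytotoxicity: p53RE-bla HCT reporter cells with a stable beta-lactamase p53 reporter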
# Conditions: p53RE-bla HCT-116 viability, ATP luminescence, 16 h; series mostly up to 83.3 µM; activity change, negative = cytotoxicity: at the top concentration
# Source text: National Center for Advancing Translational Sciences [NCATS]
# NIH Chemical Genomics Center [NCGC]
# U.S. Environmental Protection Agency [EPA]
# National Institutes of Environmental Health Sciences [NIEHS]
# National Toxicology Program [NTP]
# U.S. Food and Drug Administration [FDA]
# p53, a tumor suppressor protein, is activated following cellular insult, including DNA damage and other cellular stresses. The activation of p53 regulates cell fate by inducing DNA repair, cell cycle arrest, apoptosis, or cellular senescence. The activation of p53, therefore, is a good indicator of DNA damage and other cellular stresses. […] The activation of the reporter gene under culture conditions can be detected by fluorescence intensity. This cell line was used to screen the Tox21 compound library in a 1536-well plate format and to identify agonists that activate the p53 signaling pathway.
# Tox21 Assay Protocol Summary:
# The p53RE-bla cells were dispensed at 4,000 cells/5 ul/well in 1536-well black wall/clear bottom plates using a Multidrop dispenser. After the assay plates were incubated at a 37 C/5% CO2 incubator for 5 hours, 23 nL of compounds dissolved in DMSO, positive controls or DMSO only was transferred to the assay plate by a pin tool. The plates were incubated at 37 C for 16 hours. After 1 uL of LiveBLAzerTM B/G FRET substrate was added using a Flying Reagent Dispenser, the plates were incubated at room temperature for 2 hours, and fluorescence intensity was measured by an Envision plate reader.
# For cell viability readout that measures cytotoxicity, 4 ul/well of CellTiter-Glo reagent was added into the assay plates using a Flying Reagent Dispenser. After 30 min incubation at room temperature, the luminescence intensity in the plates was measured using a ViewLux plate reader.
# % is scaled to controls: 0 for no effect and ±100 for the full control effect; potency is read from the fitted curve at half-maximal effect.
Structure (SMILES),Potency,"activity change, negative = cytotoxicity"
c1ccc(C2(N3CCCC3)CCCCC2)cc1,26.6 µM (active),
CCNC(C)Cc1cccc(C(F)(F)F)c1 (stereo not given),,24.4%
O=c1[nH]cc(N(CCCl)CCCl)c(=O)[nH]1,,20.1%
F/C(COc1ccc2c(c1)[nH]c1ccccc12)=C1/CN2CCC1CC2,,-19.2%
CN[C@H]1C[C@@H](N)[C@H](O)[C@@H](O[C@@H]2O[C@H](CO)[C@H](O)[C@@H]3OC4(O[C@H]23)O[C@H](C(N)CO)[C@H](O)[C@H](O)[C@H]4O)[C@@H]1O (stereo not given in full),inactive,
O=C1CN(O)C(c2ccccc2)=c2cc(Cl)ccc2=N1,,3.74%
CC(C)C[C@H]1C(=O)N2CCC[C@H]2[C@]2(O)O[C@](NC(=O)[C@@H]3C[C@@H]4c5cccc6[nH]cc(c56)C[C@H]4N(C)C3)(C(C)C)C(=O)N12,,10.1%
CC1(C)[C@H](C=C(Cl)Cl)[C@H]1C(=O)OCc1c(F)c(F)cc(F)c1F,,-25.6%
O=C1Nc2ccc(Cl)cc2C(c2ccccc2Cl)=NC1O (stereo not given),,18.2%
C/C=C(\CC)C(=O)NC(N)=O,,13.8%
O=C(O)/C=C\C(=O)O,inactive,
C[C@]12C[C@H]3S[C@H]3C[C@@H]1CC[C@@H]1[C@@H]2CC[C@]2(C)[C@@H](O)CC[C@@H]12,,-23.2% [at 39.1 µM]
O=C(CCl)c1ccc(Oc2ccc(C(=O)CCl)cc2)cc1,,16.7%
CCN(CC)CCO[C@H]1CC[C@@]2(C)C(=CC[C@@H]3[C@@H]2CC[C@]2(C)C(=O)CC[C@@H]32)C1,,-16.6%
Cc1cc(C(C)(C)c2ccc(O)c(C)c2)ccc1O,,-26.3%
[H+].[H+].[Hg+2].[O-]B([O-])[O-].[c-]1ccccc1,0.668 µM (active),
C[C@@H](Cc1ccccc1)NCCC(c1ccccc1)c1ccccc1,,-29.4% [at 39.1 µM]
C[C@]12CC[C@H](OS(=O)(=O)O)CC1=CC[C@@H]1[C@@H]2CC[C@]2(C)C(=O)CC[C@@H]12,,9.54%
CCCCC[C@@H](O)C1C(=O)OC(C)[C@H](O)/C=C/C=C/C=C/C=C/C=C(\C)C(O)C(O)C(O)C[C@H](O)C[C@H](O)C[C@H](O)C[C@H](O)C[C@@H]1O (stereo not given in full),inactive,
CCNCC(O)c1cccc(O)c1 (stereo not given),,13.1% [at 39.1 µM]

Structure (SMILES),Potency,"activity change, negative = cytotoxicity"
O=P(O)(O)C(Cl)(Cl)P(=O)(O)O,,4.47%
O=C(O)CCCO,,17.6% [at 95.3 µM]
NCC(O)c1cccc(O)c1 (stereo not given),,-8.12%
O=C(Nc1ccccc1-c1ccc(Cl)cc1)c1cccnc1Cl,,-25.2% [at 95.3 µM]
CC(=O)O[C@H]1C[C@H](O[C@H]2[C@@H](O)C[C@H](O[C@H]3[C@@H](O)C[C@H](O[C@H]4CC[C@@]5(C)[C@H](CC[C@@H]6[C@@H]5C[C@@H](O)[C@]5(C)[C@@H](C7=CC(=O)OC7)CC[C@]65O)C4)O[C@@H]3C)O[C@@H]2C)O[C@H](C)[C@H]1O[C@@H]1O[C@H](CO)[C@@H](O)[C@H](O)[C@H]1O,0.133 µM (active),
[S]=[Sb](=[S])[S][Sb](=[S])=[S],,23.6%
CC(C)NC(C)Cc1ccc(I)cc1 (stereo not given),,15.8%
Cc1ccccc1-n1c(CF)nc2ccc(N)cc2c1=O,,12.4%
CN(C)CCCCCCN(C)C,,14.8% [at 95.3 µM]
CCC(N)Cc1c[nH]c2ccccc12 (stereo not given),inactive,
COc1cc(C[C@H](C)N)c(OC)cc1C,,6.48% [at 95.3 µM]
C[C@H]1CC[C@]2(NC1)O[C@H]1C[C@H]3[C@@H]4CC[C@H]5C[C@@H](O)CC[C@]5(C)[C@H]4CC[C@]3(C)[C@H]1[C@@H]2C,,-20.1%
C[C@]12CC[C@@H]3c4ccc(OC(=O)N(CCCl)CCCl)cc4CC[C@H]3[C@@H]1CC[C@@H]2OP(=O)(O)O,inactive,
CCCCCc1cc(O)c2c(c1)OC(C)(C)[C@@H]1CCC(C)=C[C@@H]21,23.7 µM (active),
NC1=NC(=O)N2CC12 (stereo not given),,12%
O=C(O)/C=C/C(=O)O,inactive,
C[N+]1([O-])[C@@H]2CC[C@H]1CC(OC(=O)C(CO)c1ccccc1)C2 (stereo not given in full),inactive,
O=[N+]([O-])c1c(Cl)c(Cl)cc(Cl)c1Cl,,26.7%
C=CCC1(C(C)CCC)C(=O)N=C(S)NC1=O (stereo not given),,12.8%
CCON=O,,9.11%
